Data on eight compounds can be found in PubChem BioAssay (NCI).

Assay [1] can be described thus: NCI Yeast Anticancer Drug Screen. Data for the rad50 strain (AID 155).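 Note: 0% = growth of vehicle-only cultures of the same strain.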 Conditions: S. cerevisiae rad50 strain growth inhibition, stronger effect = higher value. An outline of the steps:
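Compounds were tested on a yeast strain with an engineered DNA damage repair alteration; the reported value is growth inhibition normalised to vehicle treatment.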

Assay [2] is described as follows: NCI Yeast Anticancer Drug Screen. Data for the mec2-1 strain (AID 157). To be noted: S. cerevisiae mec2-1 strain, stronger effect = higher value. The method in brief: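 Using mec2-1 yeast: add compound, measure growth, express inhibition versus vehicle-treated cultures.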
Assay [3] in a line: NCI Yeast Anticancer Drug Screen. Data for the sgs1 mgt1 strain (AID 161).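 Note: 0% = growth of cultures given vehicle only.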 To be noted: S. cerevisiae sgs1 mgt1 strain, stronger effect = higher value. The method in brief:
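Compounds are added to genetically altered yeast, and growth is compared with cultures given vehicle alone to give percent inhibition.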

Assay [4] is described as follows: NCI Yeast Anticancer Drug Screen. Data for the cln2 rad14 strain (AID 165).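 Note: 0% = growth equal to vehicle treated cultures.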 To be noted: S. cerevisiae cln2 rad14 strain, stronger effect = higher value. An outline of the steps: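 Yeast strain cln2 rad14, bearing defects in cell cycle control and DNA repair, serves as the test system; values reflect growth inhibition compared with vehicle.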
Assay [5] in a line: NCI Yeast Anticancer Drug Screen. Data for the bub3 strain (AID 167). To be noted: S. cerevisiae bub3 mutant strain, stronger effect = higher value. The method in brief: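 Growth of a checkpoint-deficient yeast mutant is measured after compound exposure. Values represent inhibition relative to vehicle.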
The nature of assay [6]: NCI Yeast Anticancer Drug Screen. Data for the mlh1 rad18 strain (AID 175). To be noted: S. cerevisiae mlh1 rad18 strain growth inhibition, stronger effect = higher value. An outline of the steps:
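Steps: expose repair-defective yeast to compound; measure growth; express inhibition against vehicle-treated controls.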

The mark [7] stands for this setting: at 5.0 µM (retest, dose inferred, filed as 0.5).
[8] abbreviates: at 50.0 µM (retest, dose inferred, filed as 5.0).

The panel holds about 79,000 compounds, 15% with a hit somewhere; the sample as a whole holds those more often. Unmarked numbers belong to inactive results. Active and inactive are the calls of the source. Cut-off read from the data, not from the text of the source: active = growth inhibition above about 70%; inactive = the rest.

Regarding `CC(=O)Oc1ccccc1N(C(C)=O)S(=O)(=O)c1ccc(C)cc1`, the growth inhibition was 16% in assay [1] (setting [7]); 98% (active) in assay [1] (setting [8]); 95.7% (active) in assay [1] (at 50.0 µM); 12% in assay [2] (setting [7]); 99% (active) in assay [2] (setting [8]); 97.5% (active) in assay [2] (at 50.0 µM). In addition, the growth inhibition in assay [3] (setting [7]) was 11%; in assay [3] (setting [8]), 99% (active); in assay [3] (at 50.0 µM) it was 96.2% (active); in assay [4] (setting [7]), 1%; in assay [4] (setting [8]), 99% (active); in assay [4] (at 50.0 µM), 98.5% (active). Moreover, the growth inhibition in assay [5] (setting [7]) was -2%; in assay [5] (setting [8]) it was 99% (active); in assay [5] (at 50.0 µM), 99.2% (active); in assay [6] (setting [7]), 34%; in assay [6] (setting [8]), 99% (active); in assay [6] (at 50.0 µM), 98.8% (active).
Regarding `O=C(CSc1nnc(Cc2ccccc2)o1)Nc1ccc(Cl)cc1`, the growth inhibition in assay [1] (setting [7]) is -20%; in assay [1] (setting [8]), 87% (active); in assay [1] (at 50.0 µM) it was 16.1%; in assay [2] (setting [7]), -5%; in assay [2] (setting [8]), 54%; in assay [2] (at 50.0 µM), 15.2%. Moreover, the growth inhibition was -1% in assay [3] (setting [7]); 80% (active) in assay [3] (setting [8]); 48.6% in assay [3] (at 50.0 µM); 18% in assay [4] (setting [7]); 79% (active) in assay [4] (setting [8]); 35% in assay [4] (at 50.0 µM). Further, the growth inhibition was 4% in assay [5] (setting [7]); 91% (active) in assay [5] (setting [8]); 26.2% in assay [5] (at 50.0 µM); -5% in assay [6] (setting [7]); 91% (active) in assay [6] (setting [8]); 28.8% in assay [6] (at 50.0 µM).
`O=S(=O)(ON=C1C=CC(=NOS(=O)(=O)c2ccccc2)C=C1)c1ccccc1`: the growth inhibition is 27% in assay [1] (setting [7]); 44% in assay [1] (setting [8]); 95.2% (active) in assay [1] (at 50.0 µM); 6% in assay [2] (setting [7]); 55% in assay [2] (setting [8]); 94% (active) in assay [2] (at 50.0 µM). In addition, the growth inhibition in assay [3] (setting [7]) was 21%; in assay [3] (setting [8]) it was 48%; in assay [3] (at 50.0 µM) it was 95% (active); in assay [4] (setting [7]), 16%; in assay [4] (setting [8]) it was 54%; in assay [4] (at 50.0 µM) it was 94.1% (active). Further, the growth inhibition in assay [5] (setting [7]) is 14%; in assay [5] (setting [8]), 54%; in assay [5] (at 50.0 µM), 96.7% (active); in assay [6] (setting [7]) it was 48%; in assay [6] (setting [8]) it was 76% (active); in assay [6] (at 50.0 µM) it was 96% (active).
Consider `O=C1OC2(CCCC2)OC1c1ccccc1` (centres undefined), for which the growth inhibition in assay [1] (setting [7]) was 2%; in assay [1] (setting [8]) it was -7%; in assay [1] (at 50.0 µM), 14.9%; in assay [2] (setting [7]), -1%; in assay [2] (setting [8]), 2%; in assay [2] (at 50.0 µM), -17.6%. Also, the growth inhibition in assay [3] (setting [7]) was -2%; in assay [3] (setting [8]) it was -7%; in assay [3] (at 50.0 µM), -9.7%; in assay [4] (setting [7]), -4%; in assay [4] (setting [8]), 0%; in assay [4] (at 50.0 µM), 72.2% (active). In addition, the growth inhibition in assay [5] (setting [7]) is -5%; in assay [5] (setting [8]), -4%; in assay [5] (at 50.0 µM), 13.2%; in assay [6] (setting [7]), -5%; in assay [6] (setting [8]), -9%; in assay [6] (at 50.0 µM) it was -6.4%.
For `Cc1cc(NCCCCCCCCNc2cc(C)nc3cc(N(C)C)ccc23)c2ccc(N(C)C)cc2n1`, the growth inhibition is 18% in assay [1] (setting [7]); 95% (active) in assay [1] (setting [8]); 84.9% (active) in assay [1] (at 50.0 µM); 18% in assay [2] (setting [7]); 97% (active) in assay [2] (setting [8]); 90.5% (active) in assay [2] (at 50.0 µM). Also, the growth inhibition was 53% in assay [3] (setting [7]); 97% (active) in assay [3] (setting [8]); 26.5% in assay [3] (at 50.0 µM); 24% in assay [4] (setting [7]); 97% (active) in assay [4] (setting [8]); 18.4% in assay [4] (at 50.0 µM). In addition, the growth inhibition in assay [5] (setting [7]) is 57%; in assay [5] (setting [8]), 97% (active); in assay [5] (at 50.0 µM), 32.1%; in assay [6] (setting [7]), 17%; in assay [6] (setting [8]), 96% (active); in assay [6] (at 50.0 µM), -17.5%.
Take `COc1cccc(-c2cc(=O)c3c(C)ccnc3[nH]2)c1`: the growth inhibition in assay [1] (setting [7]) was 8%; in assay [1] (setting [8]) it was 8%; in assay [1] (at 50.0 µM), 80.5% (active); in assay [2] (setting [7]) it was 4%; in assay [2] (setting [8]), 4%; in assay [2] (at 50.0 µM), 49.8%. In addition, the growth inhibition in assay [3] (setting [7]) is 15%; in assay [3] (setting [8]), 15%; in assay [3] (at 50.0 µM) it was 70.8% (active); in assay [4] (setting [7]) it was -4%; in assay [4] (setting [8]), -4%; in assay [4] (at 50.0 µM), 30%. The growth inhibition in assay [5] (setting [7]) is -9%; in assay [5] (setting [8]), -9%; in assay [5] (at 50.0 µM), 68%; in assay [6] (setting [7]), 14%; in assay [6] (setting [8]), 14%; in assay [6] (at 50.0 µM), 61.8%.
As to `Cc1nc2c(cnn2C)cc1CCc1ccccc1`, the growth inhibition is 2% in assay [1] (setting [7]); 16% in assay [1] (setting [8]); 14.7% in assay [1] (at 50.0 µM); 3% in assay [2] (setting [7]); 35% in assay [2] (setting [8]); 3.9% in assay [2] (at 50.0 µM). The growth inhibition in assay [3] (setting [7]) was 5%; in assay [3] (setting [8]), 53%; in assay [3] (at 50.0 µM) it was 19.6%; in assay [4] (setting [7]), 12%; in assay [4] (setting [8]), 50%; in assay [4] (at 50.0 µM), 25.1%. The growth inhibition in assay [5] (setting [7]) was 23%; in assay [5] (setting [8]), 78% (active); in assay [5] (at 50.0 µM), 76.1% (active); in assay [6] (setting [7]), 8%; in assay [6] (setting [8]), 39%; in assay [6] (at 50.0 µM) it was 23.6%.
Take `CCOC(=O)C1(C#N)C(c2ccccc2)CC(O)(c2ccc([N+](=O)[O-])cc2)C(C(=O)c2ccc([N+](=O)[O-])cc2)C1c1ccccc1` (centres undefined): the growth inhibition in assay [1] (setting [7]) was -10%; in assay [1] (setting [8]), -25%; in assay [1] (at 50.0 µM), 15.6%; in assay [2] (setting [7]), 5%; in assay [2] (setting [8]), -12%; in assay [2] (at 50.0 µM), 14.3%. The growth inhibition is -8% in assay [3] (setting [7]); 0% in assay [3] (setting [8]); -6.4% in assay [3] (at 50.0 µM); -18% in assay [4] (setting [7]); -17% in assay [4] (setting [8]); 31.4% in assay [4] (at 50.0 µM). Moreover, the growth inhibition in assay [5] (setting [7]) was -13%; in assay [5] (setting [8]), 2%; in assay [5] (at 50.0 µM), 6%; in assay [6] (setting [7]), 1%; in assay [6] (setting [8]), -3%; in assay [6] (at 50.0 µM), 21.2%.
